Eight molecules from PubChem BioAssay (NCI) can be followed below.

Molecules are shown by their SMILES. Compounds without any hit were thinned out: in the full panel of roughly 83,000, 20% have a hit.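 Compound tested at a single concentration for 48 hours in 96-well plates; a percent growth value below 10 was scored as active.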 Unmarked numbers belong to inactive results. Activity calls are given as the source filed them.

Common to all, as to experiment: NCI-60 one-dose screen, 48 h (100 = growth as untreated, 0 = no growth, -100 = all killed)
What all share (conditions): 10 µM unless noted

Experiment [1] deals with NCI-H23 lung.
Experiment [2] concerns NCI-H226 lung.
Experiment [3] concerns NCI-H322M lung.
The subject of experiment [4] is HOP-62 NSCLC.
Experiment [5] concerns NCI-H460 lung.
In experiment [6] the test system is HOP-92 NSCLC.
For experiment [7], the system named is NCI-H522 lung.
The test system of experiment [8] is A549/ATCC NSCLC.
Experiment [9] has as its system 786-0 renal.
Experiment [10] concerns COLO 205 colon.
For experiment [11], the system named is DU-145 prostate.
Experiment [12] concerns K-562 leukemia.
Experiment [13] concerns MALME-3M melanoma.
For experiment [14], the system named is MDA-MB-231 breast.
Experiment [15] has as its system RXF 393 renal.
The subject of experiment [16] is SF-268 CNS.
Experiment [17] has as its system SF-295 CNS.
Experiment [18] relates to SF-539 CNS.
Experiment [19] has as its system UACC-257 melanoma.
In experiment [20] the test system is M14 melanoma.

Consider `N#Cc1ccc(N2Cc3cc(Cl)ccc3OC3=C2C(=O)N(Cc2ccccc2)C3=O)cc1`, for which the growth in [1] was 10.8%; in [2], 100%; in [3], 96.3%; in experiment [4] it was 59%; in [5], 34.7%; in [6], -63.8% (active). Moreover, the growth in experiment [7] was -57.2% (active); in experiment [8] it was 66.3%; in experiment [9], -82.4% (active); in experiment [10], -69.2% (active); in experiment [11], -75.7% (active); in [12], -22.3% (active). Besides, the growth in experiment [13] is -64.4% (active); in experiment [14], -15.9% (active); in experiment [15], -79.8% (active); in experiment [16] it was -43.3% (active); in [17] it was 69.4%; in experiment [18], -60.3% (active). In addition, the growth in experiment [19] is -56.1% (active); in [20], -35.7% (active).

Turning to `Cc1nc2sc(C(=O)Nc3ccccc3Cl)c(N)c2cc1C(C)O` (stereo not given), the growth in experiment [1] was 93.5%; in experiment [2], 93.1%; in experiment [3] it was 91.1%; in [4] it was 75.8%; in [5], 98.8%; in experiment [6], 83.3%. Further, the growth in experiment [7] is 74%; in experiment [8], 75.6%; in [9] it was 84.8%; in experiment [10], 60.2%; in experiment [11] it was 96.6%; in [12], 22.5%. Also, the growth was 88.6% in experiment [13]; 80.9% in experiment [14]; 92.8% in experiment [15]; 86.7% in [16]; 84.3% in experiment [17]; 85.1% in experiment [18]. For the same molecule, the growth in [19] is 86.5%; in [20] it was 58.9%.

Regarding `Cc1nn(-c2ccc(-c3ccc(OC(F)(F)F)cc3)cc2)c2nc(-c3ccccc3)nc(N)c12`, the growth in [1] was 97.7%; in [2], 88.4%; in experiment [3], 86.4%; in experiment [4], 95.8%; in experiment [5], 83.2%; in experiment [6], 66.4%. Also, the growth is 83.7% in experiment [7]; 85.2% in experiment [8]; 93.8% in experiment [9]; 121% in [10]; 104% in experiment [11]; 93.1% in experiment [12]. Besides, the growth in [13] is 118%; in experiment [14], 85.1%; in experiment [15] it was 104%; in [16], 97.2%; in experiment [17], 110%; in [18], 100%. Besides, the values for the growth in experiment [19] and in experiment [20] were 101% and 102%, respectively.

Regarding `Cc1c(C(=O)Nc2nc3ccccc3[nH]2)cnn1-c1ccccn1`, the growth in experiment [1] is 101%; in experiment [2], 104%; in [3], 111%; in [4] it was 107%; in [5] it was 103%; in experiment [6] it was 135%. Further, the growth in experiment [7] was 76.2%; in experiment [8], 86.3%; in [9], 107%; in experiment [10], 126%; in [11], 112%; in experiment [12], 93.5%. The growth is 106% in [13]; 109% in [14]; 105% in experiment [15]; 107% in [16]; 102% in [17]; 98.9% in experiment [18]. The growth was 82.4% in [19] and 111% in experiment [20].

For the molecule `CC(=O)O[C@@H]1C[C@]2(C)[C@H]3[C@H](O)C[C@@H]4C5=CC(C)(C)CC[C@]5(C)CC[C@@]4(C)[C@]3(C)CC[C@H]2C(C)(C)[C@H]1O`, the growth in experiment [1] is 95.7%; in experiment [2] it was 99.4%; in experiment [3], 118%; in [4] it was 101%; in experiment [5], 102%; in experiment [6] it was 115%. Moreover, the growth in experiment [7] was 103%; in experiment [8] it was 94%; in [9] it was 99.3%; in [10] it was 117%; in experiment [11], 107%; in experiment [12] it was 108%. Further, the growth in experiment [13] is 107%; in experiment [14] it was 113%; in experiment [15] it was 111%; in experiment [16] it was 101%; in experiment [17], 104%; in [18], 102%. Moreover, the growth in experiment [19] was 110%; in experiment [20], 99.3%.

On to `CC(=O)Nc1nc2c(c(N)c1C#N)C(c1cccc(Cl)c1)C1=C(CCCC1=O)N2c1sc2c(c1C#N)CCCC2` (stereo not given), for which the growth in experiment [1] was 67%; in [2], 55.5%; in [3] it was 93.3%; in [4], 67.3%; in experiment [5], 53.1%; in [6], 40.1%. The growth in experiment [7] was 21.3%; in experiment [8] it was 32.8%; in experiment [9] it was 57.6%; in experiment [10], 59.6%; in experiment [11], 72.5%; in [12], 29.8%. Moreover, the growth in [13] is 83.3%; in experiment [14] it was 67.1%; in [15], 16.2%; in experiment [16], 66.3%; in [17] it was 44%; in [18], 65%. In addition, the results for the growth in experiment [19] and in [20] were 54.4% and 52.2%, respectively.

As for `C=C1C(=O)O[C@H]2[C@H]1CC/C(COC(=O)NCC(=O)Nc1ccc(OC)c(C(N)=O)c1O)=C\CC[C@@]1(C)O[C@@H]21`, the growth is 95.6% in [1]; 83.3% in experiment [2]; 92.2% in experiment [3]; 85.4% in experiment [4]; 97% in experiment [5]; 14.6% in [6]. Besides, the growth is -25.1% (active) in experiment [7]; 86.3% in experiment [8]; 58.7% in experiment [9]; 10.8% in experiment [10]; 66.4% in experiment [11]; 8.95% (active) in experiment [12]. Further, the growth in experiment [13] is 59.7%; in experiment [14], 68.2%; in experiment [15], 16.5%; in experiment [16] it was 70.8%; in experiment [17], 101%; in experiment [18] it was 7.54% (active). Besides, the results for the growth in [19] and in [20] were 53.3% and 62.9%, respectively.

On to `COc1ccc(NC(=O)c2sc3nc(C)c(C(C)=O)cc3c2N)cc1`, for which the growth is 98.1% in experiment [1]; 95.9% in experiment [2]; 95.5% in experiment [3]; 99.1% in experiment [4]; 96% in [5]; 94.6% in [6]. The growth was 75.2% in experiment [7]; 84% in [8]; 91.4% in experiment [9]; 103% in experiment [10]; 102% in experiment [11]; 86.2% in [12]. Moreover, the growth is 115% in experiment [13]; 102% in experiment [14]; 105% in experiment [15]; 102% in [16]; 97.7% in experiment [17]; 87.8% in [18]. Further, the results for the growth in experiment [19] and in experiment [20] were 88.7% and 100%, respectively.
